Source: ChEMBL document CHEMBL3988442, “University of Dundee, Small-Polar-MMV Screening Library” (2021)

The compounds below were run against T1, Aspartate--tRNA(Asp/Asn) ligase (Mycobacterium tuberculosis (strain ATCC 25618 / H37Rv)) (UniProt P9WFW3) (assay: Assay for Asp RNA synthetase-1 from Mycobacterium tuberculosis). Settings: 30 µM.
T1 sequence (whole entry): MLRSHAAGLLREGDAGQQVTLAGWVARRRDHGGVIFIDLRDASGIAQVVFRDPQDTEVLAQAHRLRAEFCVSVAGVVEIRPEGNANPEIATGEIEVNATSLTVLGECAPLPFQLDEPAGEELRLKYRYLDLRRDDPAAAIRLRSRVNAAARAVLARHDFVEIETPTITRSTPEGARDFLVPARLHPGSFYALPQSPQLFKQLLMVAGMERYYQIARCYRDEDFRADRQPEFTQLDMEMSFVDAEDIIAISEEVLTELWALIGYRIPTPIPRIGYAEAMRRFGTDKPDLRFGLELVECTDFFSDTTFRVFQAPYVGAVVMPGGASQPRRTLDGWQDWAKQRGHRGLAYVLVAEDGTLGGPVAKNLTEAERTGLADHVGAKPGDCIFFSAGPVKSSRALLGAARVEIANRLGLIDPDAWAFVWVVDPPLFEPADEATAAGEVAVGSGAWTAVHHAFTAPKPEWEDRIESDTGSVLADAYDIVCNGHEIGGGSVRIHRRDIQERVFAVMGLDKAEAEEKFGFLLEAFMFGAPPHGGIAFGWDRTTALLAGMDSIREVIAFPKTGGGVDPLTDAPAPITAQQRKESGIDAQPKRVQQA
Assay type: functional
Set-up: scale not given: in the data most compounds retested in dose-response had high values
In the case of `COc1c(CNC2CCc3c(Cl)cccc32)c(C)nn1C` (stereo unspecified), the Percent Effect is reported as -1.71%. For `O=C(c1ccc2c(c1)CCC2)N1C[C@@H](CN2CCOCC2)[C@@H](CO)C1`, the Percent Effect was 1.28%. `Cc1nn(C)c(C)c1C1COCCN1c1ncnc2sccc12` (stereo unspecified) showed a Percent Effect of 0.54%. For `CCCc1nc(N2Cc3cnn(Cc4ccc(F)cc4)c3C2)no1`, the Percent Effect was -0.77%. `O=C(O)C(c1ccc2c(c1)OCO2)N1CCC(C(=O)N2CCCC2)CC1` (stereo unspecified) was tested, and the Percent Effect was -0.103%. For `O=c1oc(-c2cccs2)nn1CC(O)c1ccccc1` (stereo unspecified), the Percent Effect was 1.71%. In the case of `CCOc1cccc(C(C)NCc2ccc(OC)c(OC)c2OC)c1` (stereo unspecified), the Percent Effect is reported as -1.94%. Work on `Cc1ccc(S(=O)(=O)NCCNC(=O)c2ccoc2)cc1F` yielded a Percent Effect of -4.4%. `CCc1nc(NS(=O)(=O)c2ccc(C)cc2Cl)no1` gave a Percent Effect of -5.6%. In the case of `CC(NC(=O)Cn1cccn1)c1cccnc1` (stereo unspecified), the Percent Effect is reported as -1.34%. In the case of `O=C(c1cncc(N2CCC(O)(CO)CC2)n1)N1CCCC1`, the Percent Effect is reported as -3.27%. Work on `Cc1n[nH]c(C2CN(CC(=O)NCc3ccco3)CCO2)n1` (stereo unspecified) yielded a Percent Effect of 0.448%. `CN1CCCC(CNC(=O)N2CCN(Cc3ccon3)CC2)C1` (stereo unspecified) was tested, and the Percent Effect was -6.42%. Compound `COc1ccc(CNC(C)c2cccc(Cl)c2)c(OC)c1OC` (stereo unspecified) has a Percent Effect of -3.05%. `CN(Cc1ccccc1)C1(C(=O)O)Cc2ccccc2C1` was tested, and the Percent Effect was -1.53%. Work on `Cc1nn(C)cc1CNC(=O)c1cn(CCC2CCCCN2)nn1` (stereo unspecified) yielded a Percent Effect of -2.13%. `Cc1cnn(CCNCc2ccc(OCc3csc(C)n3)cc2)c1` showed a Percent Effect of -0.126%. Compound `COc1cccc(CN(C)C(=O)CN2CCN(c3nccn3C)CC2)c1` has a Percent Effect of 2.95%. With `COc1ncccc1C(=O)N1CCC(CNC(C)=O)CC1` the Percent Effect was 1.83%. Compound `CC(=O)Nc1c(C)cnn1Cc1cc(F)ccc1F` has a Percent Effect of 2.1%. `CCNC(=O)c1cnc(Cc2ccc(F)cc2)s1` showed a Percent Effect of -3.94%.
